Measured values from PubChem BioAssay (EPA / NIEHS).
Activity calls are given as the source filed them. Rule for the calls: active = hit-call score of the fitted dose curve at least 0.9, where 1 is the maximum; inactive = score below 0.9.

Experiments:
[1] = ATG_E_Box_CIS: Attagene CIS-FACTORIAL HepG2 Assay for human Enhancer Box (E-box) (AID 2282936); settings: HepG2 E-box cis-reporter transcription, actives raise or lower the signal
How it was run: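 HepG2 cells transiently transfected with multiplexed cis-element reporter units, dosed 24 h; reporter mRNA quantified by RT-PCR, 6-FAM labelling, HpaI digestion and capillary electrophoresis. E-box (USF1) signal fitted bidirectionally vs DMSO.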

[2] = ATG_M_61_CIS: Attagene CIS-FACTORIAL HepG2 Assay for M61 Transcription Factor (Internal Marker) (AID 2282937); settings: HepG2 Attagene CIS-FACTORIAL M61 internal marker reporter; actives raise or lower the signal
How it was run: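 This endpoint serves as an internal background control within a multiplexed HepG2 cis-reporter panel. Cells are exposed for 24 h; reporter mRNA is amplified, fluorescently labelled and sized by capillary electrophoresis, with DMSO as negative control.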

[3] = ATG_EGR_CIS: Attagene CIS-FACTORIAL HepG2 Assay for human Early Growth Response 1 (EGR1) (AID 2282938); settings: HepG2 Attagene CIS-FACTORIAL EGR reporter mRNA; actives raise or lower the signal
How it was run: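 HepG2, transient MRTU transfection (cis promoters), 24 h compound. RNA → RT (oligo-dT) → PCR → 6-FAM labelling → HpaI cut → CE fluorescence. Bidirectional fit, DMSO baseline.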

[4] = ATG_M_19_CIS: Attagene CIS-FACTORIAL HepG2 Assay for M19 Transcription Factor (Internal Marker) (AID 2282939); settings: HepG2 Attagene CIS-FACTORIAL M19 internal marker reporter; actives raise or lower the signal
How it was run: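 Internal marker readout, fitted in both directions against DMSO, from HepG2 cells carrying transfected cis-element reporter constructs; RT-PCR and capillary electrophoresis of reporter mRNA after 24 h exposure.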

[5] = ATG_Ets_CIS: Attagene CIS-FACTORIAL HepG2 Assay for human Erythroblast Transformation Specific (ETS) (AID 2282941); settings: HepG2 ETS cis-reporter transcription, actives raise or lower the signal
How it was run: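 Human HepG2 hepatoma cells were transiently transfected with promoter-driven reporter constructs and treated for 24 hours. Reporter transcripts were quantified by RT-PCR with fluorescent primer extension; bidirectional curve fitting used DMSO as reference.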

[6] = target: Hepatocyte nuclear factor 3-beta (Homo sapiens) (UniProt Q9Y261); assay: ATG_FoxA2_CIS: Attagene CIS-FACTORIAL HepG2 Assay for human Forkhead box A2 (FOXA2) (AID 2282942); settings: HepG2 cis-reporter transcription factor activity, 24 h; actives raise or lower the signal
Sequence of Hepatocyte nuclear factor 3-beta (Homo sapiens) (Q9Y261 whole entry, looked up): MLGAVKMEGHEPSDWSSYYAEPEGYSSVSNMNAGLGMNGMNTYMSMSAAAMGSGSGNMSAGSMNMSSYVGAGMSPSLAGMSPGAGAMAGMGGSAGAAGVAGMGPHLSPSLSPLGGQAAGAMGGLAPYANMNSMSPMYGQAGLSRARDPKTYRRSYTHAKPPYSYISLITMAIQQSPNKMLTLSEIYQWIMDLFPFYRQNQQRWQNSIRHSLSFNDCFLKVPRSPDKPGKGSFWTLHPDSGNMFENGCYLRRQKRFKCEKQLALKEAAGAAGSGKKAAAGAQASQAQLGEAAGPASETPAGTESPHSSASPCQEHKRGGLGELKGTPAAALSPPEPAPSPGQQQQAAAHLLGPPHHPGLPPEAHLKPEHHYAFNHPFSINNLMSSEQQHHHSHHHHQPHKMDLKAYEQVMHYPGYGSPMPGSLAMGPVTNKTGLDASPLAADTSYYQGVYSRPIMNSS
How it was run: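 Cells: HepG2, transient multiplex reporter transfection. Exposure 24 h. Detection: reporter-specific RT-PCR, fluorescent labelling, restriction digest, capillary electrophoresis. Analysis: bidirectional curve fit, DMSO as negative control.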

[7] = ATG_FoxO_CIS: Attagene CIS-FACTORIAL HepG2 Assay for human Forkhead box O (FoxO) (AID 2282943); settings: HepG2 Attagene cis-reporter, FoxO element, mRNA; actives raise or lower the signal
How it was run: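 HepG2 cells transiently transfected with cis-element-driven reporter units report endogenous FoxO activity. After 24 h chemical exposure, reporter mRNA quantified by RT-PCR, fluorescent labeling, HpaI digestion and capillary electrophoresis; bidirectional fit versus DMSO.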

[8] = ATG_GATA_CIS: Attagene CIS-FACTORIAL HepG2 Assay for human GATA Binding Protein (AID 2282944); settings: HepG2 GATA cis-element reporter, Attagene multiplex mRNA; actives raise or lower the signal
How it was run: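 Reporter transcripts from a GATA cis-regulated unit, among multiplexed reporters in transfected HepG2 cells, were measured by RT-PCR with capillary electrophoresis after 24 h dosing. Induction or loss scored relative to DMSO.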

[9] = ATG_GLI_CIS: Attagene CIS-FACTORIAL HepG2 Assay for human Zinc Finger Protein GLI1 (AID 2282945); settings: HepG2, Attagene cis-factorial reporter mRNA, GLI element; actives raise or lower the signal
How it was run: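 Transiently transfected HepG2 cells report endogenous transcription factor activity via cis-element-driven reporter units. After 24 h compound exposure, reporter mRNA was measured by RT-PCR with capillary electrophoresis; bidirectional fitting against DMSO baseline.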

[10] = target: Bile acid receptor (Homo sapiens) (UniProt Q96RI1); assay: ATG_IR1_CIS: Attagene CIS-FACTORIAL HepG2 Assay for human Nuclear Receptor Subfamily 1 Group H Member 4 (NR1H4), IR1 submotif (AID 2282946); settings: IR1 reporter transcription, actives raise or lower the signal
Sequence of Bile acid receptor (Homo sapiens) (Q96RI1 whole entry, looked up): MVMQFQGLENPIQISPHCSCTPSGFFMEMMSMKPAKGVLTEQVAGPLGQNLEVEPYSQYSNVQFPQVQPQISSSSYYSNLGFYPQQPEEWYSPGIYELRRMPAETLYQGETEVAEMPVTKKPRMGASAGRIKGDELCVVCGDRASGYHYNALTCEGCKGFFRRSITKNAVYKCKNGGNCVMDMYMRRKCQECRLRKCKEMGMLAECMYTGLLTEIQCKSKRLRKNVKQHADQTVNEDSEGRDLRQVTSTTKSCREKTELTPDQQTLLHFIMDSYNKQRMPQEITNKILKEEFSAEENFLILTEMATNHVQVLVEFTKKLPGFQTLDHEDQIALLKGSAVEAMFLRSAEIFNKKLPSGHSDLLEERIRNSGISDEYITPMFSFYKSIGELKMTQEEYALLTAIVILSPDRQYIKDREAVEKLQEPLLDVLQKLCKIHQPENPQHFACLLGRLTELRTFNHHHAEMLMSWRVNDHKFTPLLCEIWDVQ
How it was run: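 HepG2 cells transiently transfected with multiple cis-promoter-driven reporter units to measure endogenous transcription factor activity; 24 h exposure. Reporter mRNA read by RT-PCR, FAM labelling, HpaI digestion and capillary electrophoresis. Bidirectional fit versus DMSO.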

[11] = ATG_GRE_CIS: Attagene CIS-FACTORIAL HepG2 Assay for human Glucocorticoid Response Elements (GRE) (AID 2282947); settings: HepG2 GRE cis-reporter, Attagene multiplex mRNA; actives raise or lower the signal
How it was run: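 Transiently transfected HepG2 cells carrying GRE cis-reporter units (endogenous TF activity) dosed 24 h; reporter mRNA quantified by RT-PCR, 6-FAM labelling, HpaI digestion and capillary electrophoresis. Bidirectional fit versus DMSO baseline.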

[12] = ATG_ISRE_CIS: Attagene CIS-FACTORIAL HepG2 Assay for human Interferon Regulatory Factor 1 (IRF1) binding to an Interferon-Stimulated Response Element (ISRE) (AID 2282948); settings: HepG2 ISRE cis-reporter (Attagene), mRNA transcription readout; actives raise or lower the signal
How it was run: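 Cell-based cis-reporter assay; HepG2; 24 h exposure; reporter mRNA by RT-PCR plus capillary electrophoresis fluorescence; activity in either direction scored relative to DMSO.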

[13] = ATG_M_32_CIS: Attagene CIS-FACTORIAL HepG2 Assay for M32 Transcription Factor (Internal Marker) (AID 2282949); settings: HepG2 Attagene cis-factorial M32 reporter, mRNA; actives raise or lower the signal;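 note: background control marker of the multiplexed CIS panel rather than a real target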
How it was run: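 Fluorescent capillary electrophoresis peaks of HpaI-digested, FAM-labelled RT-PCR reporter products give the signal. Source: transiently transfected human liver HepG2 cells, 24 h after chemical dosing; bidirectional fitting against DMSO.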

[14] = ATG_M_06_CIS: Attagene CIS-FACTORIAL HepG2 Assay for M06 Transcription Factor (Internal Marker) (AID 2282950); settings: HepG2 Attagene CIS-FACTORIAL M06 internal marker reporter; actives raise or lower the signal
How it was run: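 Serves as a background control readout. Transfected HepG2 exposed to compounds for 24 h, then reporter transcripts quantified by fluorescent RT-PCR and capillary electrophoresis. Both directions fitted against DMSO baseline.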

[15] = target: Hypoxia-inducible factor 1-alpha (Homo sapiens) (UniProt Q16665); assay: ATG_HIF1a_CIS: Attagene CIS-FACTORIAL HepG2 Assay for human Hypoxia Inducible Factor 1 (HIF1A) (AID 2282951); settings: HepG2 Attagene cis-factorial HIF1a reporter transcription; actives raise or lower the signal
Sequence of Hypoxia-inducible factor 1-alpha (Homo sapiens) (Q16665 whole entry, looked up): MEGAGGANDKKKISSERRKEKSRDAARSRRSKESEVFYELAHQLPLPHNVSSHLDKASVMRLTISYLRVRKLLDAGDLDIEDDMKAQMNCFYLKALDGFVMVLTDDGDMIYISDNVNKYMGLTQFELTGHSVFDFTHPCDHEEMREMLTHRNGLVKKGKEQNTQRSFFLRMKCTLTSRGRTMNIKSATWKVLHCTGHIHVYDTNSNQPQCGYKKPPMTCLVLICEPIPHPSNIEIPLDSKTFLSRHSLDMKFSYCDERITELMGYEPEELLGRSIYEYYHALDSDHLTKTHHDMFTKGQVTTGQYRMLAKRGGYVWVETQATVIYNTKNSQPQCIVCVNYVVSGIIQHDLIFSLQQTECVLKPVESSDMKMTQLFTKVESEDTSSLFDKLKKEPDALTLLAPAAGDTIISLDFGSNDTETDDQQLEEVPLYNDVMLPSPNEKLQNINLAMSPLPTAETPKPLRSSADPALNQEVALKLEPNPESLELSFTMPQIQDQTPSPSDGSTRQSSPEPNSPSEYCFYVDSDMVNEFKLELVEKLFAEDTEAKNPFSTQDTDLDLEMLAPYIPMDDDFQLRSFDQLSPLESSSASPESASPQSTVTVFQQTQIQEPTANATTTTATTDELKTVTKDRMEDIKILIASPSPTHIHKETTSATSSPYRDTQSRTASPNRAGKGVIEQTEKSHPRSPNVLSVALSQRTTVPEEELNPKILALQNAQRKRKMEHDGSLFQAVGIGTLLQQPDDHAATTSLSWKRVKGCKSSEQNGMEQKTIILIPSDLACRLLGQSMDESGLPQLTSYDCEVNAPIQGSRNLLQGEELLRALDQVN
How it was run: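 HepG2, transient cis-reporter library, 24 h dosing. RNA → RT (oligo dT) → PCR → 6-FAM primer extension → HpaI → CE. Bidirectional curve fit vs DMSO.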

[16] = target: Hepatocyte nuclear factor 6 (Homo sapiens) (UniProt Q9UBC0); assay: ATG_HNF6_CIS: Attagene CIS-FACTORIAL HepG2 Assay for human Hepatocyte Nuclear Factor 6 (HNF6) (AID 2282952); settings: HepG2 Attagene cis-factorial HNF6 reporter transcription; actives raise or lower the signal
Sequence of Hepatocyte nuclear factor 6 (Homo sapiens) (Q9UBC0 whole entry, looked up, the tested form may be a part): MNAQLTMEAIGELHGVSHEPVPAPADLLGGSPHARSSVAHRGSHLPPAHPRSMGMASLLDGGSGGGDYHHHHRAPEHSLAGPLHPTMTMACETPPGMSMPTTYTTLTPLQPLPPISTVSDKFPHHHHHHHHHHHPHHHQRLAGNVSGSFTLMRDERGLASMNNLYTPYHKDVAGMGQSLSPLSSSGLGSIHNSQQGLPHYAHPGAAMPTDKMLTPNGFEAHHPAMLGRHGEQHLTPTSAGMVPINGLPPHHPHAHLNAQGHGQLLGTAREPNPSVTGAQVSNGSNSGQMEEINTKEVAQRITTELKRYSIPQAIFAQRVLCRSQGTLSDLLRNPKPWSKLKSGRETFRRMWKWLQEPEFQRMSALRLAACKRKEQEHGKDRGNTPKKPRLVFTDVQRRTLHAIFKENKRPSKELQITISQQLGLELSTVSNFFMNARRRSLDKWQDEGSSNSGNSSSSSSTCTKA
How it was run: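 Reporter mRNA induction or loss in HepG2 after 24 h exposure; transient cis-MRTU transfection; fragments quantified by capillary electrophoresis; bidirectional analysis, DMSO as negative control.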

[17] = target: Heat shock factor protein 1 (Homo sapiens) (UniProt Q00613); assay: ATG_HSE_CIS: Attagene CIS-FACTORIAL HepG2 Assay for human Heat Shock Transcription Factor 1 (HSE) (AID 2282953); settings: HepG2 HSE cis-reporter, Attagene RNA transcription; actives raise or lower the signal
Sequence of Heat shock factor protein 1 (Homo sapiens) (Q00613 whole entry, looked up): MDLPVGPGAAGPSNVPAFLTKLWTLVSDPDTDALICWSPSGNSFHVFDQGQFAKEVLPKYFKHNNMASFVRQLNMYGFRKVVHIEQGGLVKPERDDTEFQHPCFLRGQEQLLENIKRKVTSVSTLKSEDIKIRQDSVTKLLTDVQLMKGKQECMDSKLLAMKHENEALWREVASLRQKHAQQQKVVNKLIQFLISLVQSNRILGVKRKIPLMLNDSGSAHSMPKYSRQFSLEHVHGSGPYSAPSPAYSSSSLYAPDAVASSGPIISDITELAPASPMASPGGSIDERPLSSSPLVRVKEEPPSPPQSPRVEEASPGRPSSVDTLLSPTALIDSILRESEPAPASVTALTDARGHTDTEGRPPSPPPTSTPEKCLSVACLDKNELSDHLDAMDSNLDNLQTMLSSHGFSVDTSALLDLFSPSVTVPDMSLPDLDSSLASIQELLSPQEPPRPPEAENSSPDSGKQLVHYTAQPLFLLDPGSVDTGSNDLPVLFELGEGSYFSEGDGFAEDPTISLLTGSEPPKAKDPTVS
How it was run: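 Endogenous transcription factor activity in transiently transfected HepG2, read as reporter mRNA by RT-PCR with fluorescent capillary electrophoresis after 24 h. Gain or loss of signal fitted versus DMSO baseline.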

[18] = ATG_MRE_CIS: Attagene CIS-FACTORIAL HepG2 Assay for human Metal Responsive Element (MRE) (AID 2282954); settings: HepG2 MRE cis-reporter transcription, Attagene multiplex; actives raise or lower the signal
How it was run: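 HepG2 cells transiently transfected with cis-element-driven reporter units; mRNA measured 24 h after dosing. Reporter transcripts quantified by RT-PCR, FAM labelling, HpaI digestion and capillary electrophoresis; bidirectional fit versus DMSO.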

[19] = ATG_PBREM_CIS: Attagene CIS-FACTORIAL HepG2 Assay for human Phenobarbital-responsive Enhancer Module (PBREM) (AID 2282955); settings: HepG2 PBREM cis-reporter, Attagene multiplexed transcription; actives raise or lower the signal
How it was run: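 HepG2, transient MRTU transfection, 24 h dosing; RNA → oligo(dT) RT → PCR → 6-FAM extension → HpaI → CE. Bidirectional fit vs DMSO.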

Measured: outcome

Cc1ccc(S(=O)(=O)Oc2ccc(N=Nc3ccc(-c4ccc(N=Nc5c(O)ccc6cc(S(=O)(=O)O)cc(S(=O)(=O)O)c56)c(C)c4)cc3C)cc2)cc1
inactive: all assays above

CCCCCCCCCCCCCCCC(=O)OC/C=C(C)/C=C/C=C(C)/C=C/C1=C(C)CCCC1(C)C
not listed: [13]
inactive: all other assays above

CCCCCCCCCCCC(=O)OC[C@@H](O)[C@H]1OC[C@H](O)[C@H]1O
inactive: all assays above

OCCc1ccccc1
not listed: [11] | [19]
inactive: all other assays above

NC1CCCCC1N (stereo not drawn)
inactive: all assays above

CCCCCCCCCC(C)C=O (stereo not drawn)
inactive: all assays above

Nc1ccccc1[N+](=O)[O-]
not listed: [13] | [19]
inactive: all other assays above

CC[N+](C)(CC)CC
inactive: all assays above

CCCCCCCCCCCCS(=O)(=O)Cl
not listed: [13]
inactive: all other assays above

COC(C)(C)CCCC(C)CC=O (stereo not drawn)
inactive: all assays above

C=CC(C)(O)CCC=C(C)C (stereo not drawn)
inactive: all assays above

CCC(C)S (stereo not drawn)
not listed: [16]
inactive: all other assays above

CCCCCCCC(=O)OCCCCCC
inactive: all assays above

CCN(CC)C(=O)N(CC)CC
not listed: [16]
inactive: all other assays above
